The values that follow come from PubChem BioAssay (EPA / NIEHS).

A word on the AC50: it is the concentration at which the activity in the assay is half-maximal.

The structures appear in SMILES notation. A structure can be active in one record and inactive in another. Active and inactive are the calls of the source. How the source made its calls: active means hit-call score of the fitted dose curve at least 0.9, where 1 is the maximum; inactive means score below 0.9.

Assay [1] can be described thus: BSK_3C_Proliferation: Cell Proliferation Assessment in the BioMAP Diversity Plus: 3C Assay (AID 2283006).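 On AC50: potency may reflect either rise or fall in cell number versus DMSO.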 The note with it: primary human endothelial cells (HUVEC). In a few lines:
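Proliferation as total protein: sulforhodamine B (0.1%) stain of TCA-fixed subconfluent human umbilical vein endothelial cells, absorbance 560 nm, 48 h after dosing. Activity fitted in both directions against DMSO baseline.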

Read-out in assay [2]: E-selectin (Homo sapiens) (UniProt P16581)
Description: BSK_3C_Eselectin: BioMAP Diversity Plus: 3C Assay for Eselectin Biomarker Activity (AID 2283015).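 On outcome: cell surface E-selectin protein quantified by ELISA 24 h after dosing.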 The note with it: primary human endothelial cells (HUVEC); actives raise or lower the signal. In a few lines: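 E-selectin ELISA readout, fitted bidirectionally relative to DMSO, taken 24 h post-dosing in HUVEC cultures of the 3C system. Overt cytotoxicity tracked with sulforhodamine B staining of parallel wells.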

Read-out in assay [3]: Interleukin-1 alpha (IL1a), IL1A (gene 3552)
The assay can be described thus: BSK_BE3C_IL1a: BioMAP Diversity Plus: BE3C Assay for Interleukin-1 alpha (IL1a) Biomarker Activity (AID 2283016). The note with it: primary human bronchial epithelial cells; actives raise or lower the signal. In a few lines:
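IL-1a measured by ELISA after 24 h treatment of human primary bronchial epithelial cells, with gain or loss of signal fitted versus DMSO. Parallel cultures stained with SRB gauge overt cytotoxicity.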

Read-out in assay [4]: Monocyte Chemoattractant Protein-1 (MCP1), CCL2 (gene 6347)
The assay can be described thus: BSK_3C_MCP1: BioMAP Diversity Plus: 3C Assay for Monocyte Chemoattractant Protein-1 (MCP1) Biomarker Activity (AID 2283017). To be noted: primary human endothelial cells (HUVEC); actives raise or lower the signal. In a few lines: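 MCP-1 was measured by ELISA 24 h after dosing in primary HUVEC 3C cultures and fitted in both directions relative to DMSO; cytotoxicity was checked by SRB total-protein staining in parallel wells.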

Read-out in assay [5]: Interleukin-8 (IL8), CXCL8 (gene 3576)
The assay can be described thus: BSK_3C_IL8: BioMAP Diversity Plus: 3C Assay for Interleukin-8 (IL8) Biomarker Activity (AID 2283020). To be noted: primary human endothelial cells (HUVEC); actives raise or lower the signal. In a few lines:
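IL-8 was measured by ELISA in HUVEC cultures 24 h after chemical dosing, with gain or loss of signal fitted relative to DMSO. Parallel SRB total-protein staining tracked overt cytotoxicity.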

A short description of assay [6]: BSK_3C_SRB: Viability Assessment in the BioMAP Diversity Plus: 3C Assay (AID 2283023).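 Further: fitted both ways against DMSO so a hit may be signal rise or drop.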 The note with it: primary human endothelial cells (HUVEC). Summed up: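 Cytotoxicity readout in parallel HUVEC 3C cultures: after 24 h compound exposure, cells fixed with 10% TCA, stained with 0.1% SRB and read at 560 nm. Gain or loss relative to DMSO fitted.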
Read-out in assay [7]: Matrix Metallopeptidase 1 (MMP1), MMP1 (gene 4312)
The assay can be described thus: BSK_BE3C_MMP1: BioMAP Diversity Plus: BE3C Assay for Matrix Metallopeptidase 1 (MMP1) Biomarker Activity (AID 2283024). To be noted: primary human bronchial epithelial cells; actives raise or lower the signal. Summed up:
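ELISA measurement of MMP-1 after 24 h compound exposure of primary human bronchial epithelial cells. Changes in either direction fitted relative to DMSO; parallel SRB staining checked overt cytotoxicity.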

Read-out in assay [8]: Pselectin, SELP (gene 6403)
The assay can be described thus: BSK_4H_Pselectin: BioMAP Diversity Plus: 4H Assay for Pselectin Biomarker Activity (AID 2283026). The note with it: primary human endothelial cells (HUVEC); actives raise or lower the signal. In a few lines:
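ELISA of surface P-selectin on HUVEC, 24 h after dosing, with parallel SRB staining (0.1% after 10% TCA fixation, 560 nm) for overt cytotoxicity. Activity fitted in both directions relative to DMSO.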

Assay [9] in a line: BSK_4H_SRB: Viability Assessment in the BioMAP Diversity Plus: 4H Assay (AID 2283027).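 Further: cells exposed to compound for 24 h before staining.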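 On AC50: curves fitted both ways versus DMSO so AC50 may be loss or gain.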 The note with it: primary human endothelial cells (HUVEC). Summed up: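 HUVEC, 24 h post-dose; 10% TCA fix, 0.1% SRB stain, A560 nm. Total protein = overt cytotoxicity, parallel to biomarker read. Bidirectional fit vs DMSO baseline.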
Assay [10] is described as follows: BSK_BE3C_SRB: Viability Assessment in the BioMAP Diversity Plus: BE3C Assay (AID 2283028).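 On AC50: fitted both ways so AC50 may mark signal gain or loss versus DMSO.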 To be noted: primary human bronchial epithelial cells. Summed up:
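Cytotoxicity read-out: SRB (0.1%) staining of TCA-fixed (10%) human lung bronchial epithelial cells, absorbance 560 nm, 24 h post-dosing. Curves fitted both directions relative to DMSO.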

Read-out in assay [11]: Thrombomodulin, THBD (gene 7056)
The assay can be described thus: BSK_3C_Thrombomodulin: BioMAP Diversity Plus: 3C Assay for Thrombomodulin Biomarker Activity (AID 2283029). The note with it: primary human endothelial cells (HUVEC); actives raise or lower the signal. In a few lines: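 ELISA measurement of thrombomodulin on HUVEC surface 24 h after chemical dosing; activity fitted in both directions relative to DMSO vehicle.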

Read-out in assay [12]: Vascular endothelial growth factor receptor 2 (Homo sapiens) (UniProt P35968)
Description: BSK_4H_VEGFRII: BioMAP Diversity Plus: 4H Assay for Vascular endothelial growth factor receptor 2 (VEGFR2) Biomarker Activity (AID 2283031).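 On AC50: cell-surface VEGFR2 protein level quantified by ELISA.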 To be noted: primary human endothelial cells (HUVEC); actives raise or lower the signal. In a few lines:
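Measured by ELISA after 24 h of compound treatment: VEGFR2 on primary human umbilical vein endothelial cells, fitted in both directions relative to DMSO. Parallel cultures received SRB staining (560 nm) for overt cytotoxicity.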

Read-out in assay [13]: Interferon-gamma inducible Protein 10 (IP10), CXCL10 (gene 3627)
The assay can be described thus: BSK_BE3C_IP10: BioMAP Diversity Plus: BE3C Assay for Interferon-gamma inducible Protein 10 (IP10) Biomarker Activity (AID 2283034). The note with it: primary human bronchial epithelial cells; actives raise or lower the signal. In a few lines:
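IP-10 quantified by ELISA in human primary bronchial epithelial cell cultures at 24 hours post-dosing. Gain or loss of signal fitted relative to DMSO; parallel SRB staining assessed overt cytotoxicity.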

Read-out in assay [14]: Urokinase-type plasminogen activator receptor (uPAR), PLAUR (gene 5329)
Description: BSK_BE3C_uPAR: BioMAP Diversity Plus: BE3C Assay for Urokinase-type plasminogen activator receptor (uPAR) Biomarker Activity (AID 2283039).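 On outcome: cells exposed to compound for one day before measurement.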 To be noted: primary human bronchial epithelial cells; actives raise or lower the signal. In a few lines:
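uPAR levels were measured by ELISA after 24 h compound treatment of primary human bronchial epithelial cells, fitted in both directions relative to DMSO. Parallel SRB staining served as the cytotoxicity read-out.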

Read-out in assay [15]: Interleukin-6 (IL6), IL6 (gene 3569)
The assay can be described thus: BSK_CASM3C_IL6: BioMAP Diversity Plus: CASM3C Assay for Interleukin-6 (IL6) Biomarker Activity for (AID 2283040). To be noted: primary human coronary artery smooth muscle cells; actives raise or lower the signal.

Read-out in assay [16]: Human Leukocyte Antigen - DR isotype (HLADR), HLA-DRA (gene 3122)
Description: BSK_CASM3C_HLADR: BioMAP Diversity Plus: CASM3C Assay for Human Leukocyte Antigen - DR isotype (HLADR) Biomarker Activity (AID 2283043).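 Further: cell-surface HLA-DR protein level quantified by ELISA.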 To be noted: primary human coronary artery smooth muscle cells; actives raise or lower the signal.

Read-out in assay [17]: Macrophage colony-stimulating factor (MCSF), CSF1 (gene 1435)
The assay can be described thus: BSK_CASM3C_MCSF: BioMAP Diversity Plus: CASM3C Assay for Macrophage colony-stimulating factor (MCSF) Biomarker Activity (AID 2283044).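 Further: M-CSF protein amount quantified by ELISA after 24 h exposure.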 The note with it: primary human coronary artery smooth muscle cells; actives raise or lower the signal.

Read-out in assay [18]: Low-density lipoprotein receptor (LDLR), LDLR (gene 3949)
The assay can be described thus: BSK_CASM3C_LDLR: BioMAP Diversity Plus: CASM3C Assay for Low-density lipoprotein receptor (LDLR) Biomarker Activity (AID 2283045).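 Further: LDLR protein level on the cell surface quantified by ELISA.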 The note with it: primary human coronary artery smooth muscle cells; actives raise or lower the signal.

Read-out in assay [19]: Monocyte Chemoattractant Protein-1 (MCP1), CCL2 (gene 6347)
The assay can be described thus: BSK_CASM3C_MCP1: BioMAP Diversity Plus: CASM3C Assay for Monocyte Chemoattractant Protein-1 (MCP1) Biomarker Activity (AID 2283046).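 Further: MCP-1 level quantified by ELISA 24 h after dosing.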 The note with it: primary human coronary artery smooth muscle cells; actives raise or lower the signal.

Assay [20] is described as follows: BSK_CASM3C_Proliferation: Cell Proliferation Assessment in the BioMAP Diversity Plus: CASM3C Assay (AID 2283047).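 Further: sub-confluent cells exposed 48 h before staining; fitted both ways against DMSO so gain or loss of cell number.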 The note with it: primary human coronary artery smooth muscle cells.

Sequence of E-selectin (Homo sapiens) (P16581 whole entry, looked up): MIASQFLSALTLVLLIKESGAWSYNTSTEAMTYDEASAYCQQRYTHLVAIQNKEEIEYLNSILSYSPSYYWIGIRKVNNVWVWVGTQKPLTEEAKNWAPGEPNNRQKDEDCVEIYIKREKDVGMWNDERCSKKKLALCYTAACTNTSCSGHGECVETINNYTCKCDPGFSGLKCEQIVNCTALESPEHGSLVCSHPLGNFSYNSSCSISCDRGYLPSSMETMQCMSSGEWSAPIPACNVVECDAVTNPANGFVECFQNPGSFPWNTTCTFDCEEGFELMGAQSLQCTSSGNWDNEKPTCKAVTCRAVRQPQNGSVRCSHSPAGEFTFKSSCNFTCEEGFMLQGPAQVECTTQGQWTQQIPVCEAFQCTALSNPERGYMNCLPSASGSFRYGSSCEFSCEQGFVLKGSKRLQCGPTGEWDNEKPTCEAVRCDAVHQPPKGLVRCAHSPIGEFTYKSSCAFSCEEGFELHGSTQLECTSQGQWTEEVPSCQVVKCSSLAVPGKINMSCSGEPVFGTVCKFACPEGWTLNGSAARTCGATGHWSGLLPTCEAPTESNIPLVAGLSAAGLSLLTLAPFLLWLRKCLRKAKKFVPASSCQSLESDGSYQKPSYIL

Consider `c1ccc(Nc2ccc3ccccc3c2)cc1`, for which the AC50 was 23.6 µM (active) in assay [1]; 13.8 µM (active) in [2]; 20 µM (active) in assay [3]; 26 µM (active) in [4]; 31.9 µM (active) in assay [5]; 30.2 µM (active) in assay [6]. The AC50 in assay [9] is 32.5 µM (active); in assay [10], 30 µM (active); in [13], 20 µM (active); in assay [17], 20 µM (active); in assay [20], 31.7 µM (active). Further, the outcome in assay [7], in assay [8], in [11], in assay [12], in assay [14] and in assay [15] was inactive. Besides, the result in [16], in assay [18] and in assay [19] was inactive.

Turning to `CCCCCCCCCCCC#N`, the AC50 in assay [1] is 32.2 µM (active); in assay [2], 30.2 µM (active); in assay [4] it was 36.2 µM (active); in [5] it was 20.6 µM (active); in assay [6] it was 34.1 µM (active); in assay [8], 20.6 µM (active). Further, the AC50 in assay [9] is 30.3 µM (active); in assay [12], 20.6 µM (active). Also, the outcome in assay [3], in assay [7], in assay [10], in assay [11], in [13] and in [14] was inactive. Moreover, the result in [15], in assay [16], in assay [17], in assay [18], in [19] and in [20] was inactive.

For the molecule `CNC(=O)Oc1cc(C)c(SC)c(C)c1`, the AC50 was 13 µM (active) in [1]; 20 µM (active) in [2]; 20 µM (active) in [6]; 12.9 µM (active) in assay [16]; 13.3 µM (active) in assay [17]; 7.52 µM (active) in assay [18]. Moreover, the AC50 in assay [20] is 20 µM (active). Also, the outcome in [3], in assay [4], in assay [5], in assay [7], in [8] and in assay [9] was inactive. For the same molecule, the result in assay [10], in [11], in assay [12], in [13], in assay [14] and in assay [15] was inactive. Besides, the outcome in [19] was inactive.

Take `CC1(C)[C@H](C(=O)O[C@H](C#N)c2cccc(Oc3ccccc3)c2)[C@@H]1C=C(Br)Br`: the outcome in assay [1], in [2], in assay [3], in [4], in assay [5] and in assay [6] was inactive. Further, the outcome in assay [7], in assay [8], in assay [9], in [10], in [11] and in [12] was inactive. Also, the outcome in assay [13], in [14], in assay [15], in assay [16], in [17] and in [18] was inactive. Besides, the outcome in [19] and in assay [20] was inactive. Also, in assay [16], the half-maximal activity concentration (AC50) was 11.1 µM (active).

For `CCC(C)c1cc([N+](=O)[O-])cc([N+](=O)[O-])c1OC(=O)C=C(C)C` (stereo unspecified), the AC50 is 11.2 µM (active) in [1]; 14.4 µM (active) in [2]; 20.9 µM (active) in assay [3]; 12.8 µM (active) in [4]; 0.00641 µM (active) in [5]; 12.9 µM (active) in assay [6]. For the same molecule, the AC50 in assay [7] was 34.2 µM (active); in [8], 7.89 µM (active); in assay [9] it was 20 µM (active); in [10], 32.5 µM (active); in assay [12], 8.71 µM (active); in assay [13] it was 8.21 µM (active). Moreover, the AC50 in assay [14] was 32.8 µM (active); in assay [16] it was 5.31 µM (active); in assay [17], 30.7 µM (active); in [18] it was 31.2 µM (active); in assay [20], 36.2 µM (active). In addition, the outcome in assay [11], in assay [15] and in [19] was inactive.
